Results filed as inconclusive are left out. A call without a number means that no potency is given here. Calls of active or inactive are those of the source. Calls come from the whole dose curve; as a rule, active = well fitted inhibition curve with a large enough effect; inconclusive = small, poorly fitted or top-dose-only effect; inactive = flat fitted curve, though single readings scatter.
Potency is the fitted concentration of half-maximal effect.

Chain of Glutathione peroxidase 1 (Homo sapiens) (P07203 whole entry, looked up): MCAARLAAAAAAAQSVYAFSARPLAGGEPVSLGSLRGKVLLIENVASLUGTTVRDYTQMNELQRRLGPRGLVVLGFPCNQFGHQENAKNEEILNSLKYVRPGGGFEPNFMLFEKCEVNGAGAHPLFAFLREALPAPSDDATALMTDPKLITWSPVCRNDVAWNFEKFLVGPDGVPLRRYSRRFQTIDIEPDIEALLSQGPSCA

The test has as its target Glutathione peroxidase 1 (Homo sapiens) (UniProt P07203). The experiment in a line: Primary qHTS Assay for Inhibitors of Recombinant Selenoprotein Glutathione Peroxidase 1 (GPX1) (AID 1845191). Note: nearly all actives have a fitted effect of over 65% in size. The note with it: recombinant GPX1, GR-coupled NADPH fluorescence, 15 min; series mostly up to 48.8 µM. Summed up: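 GR-coupled assay: compounds preincubated 30 min at room temperature with GPX1, then reaction started with CHP; final 10 nM GPX1, 1 mM GSH, 0.5 mM CHP, 0.5 mM NADPH, 100 nM GR, 0.01% BSA, pH 7.5 Tris buffer. NADPH fluorescence (340/450 nm) read at 0 and 15 min.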
On the technique in general: qHTS replaces the single test concentration by a dilution series.
`COC1(CS(=O)c2ccccc2)CCN(CCc2c[nH]c3ccc(F)cc23)CC1` (centres undefined): the Potency result was “inactive”.
For the compound `C=C1C[C@@H]2[C@H](CC[C@]3(C)C(=O)CC[C@@H]23)[C@@]2(C)C=CC(=O)C=C12`, the Potency result was “inactive”.
With `c1ccc2c(c1)Nc1ccccc1S2`, the Potency result is “inactive”.
The result for `Oc1ccc(Cl)cc1Cc1ccccc1` reads “inactive”.
Regarding `O=C1CC[C@@]2(O)[C@H]3Cc4ccc(O)c5c4[C@@]2(CCN3CC2CC2)[C@H]1O5`, the Potency result was “inactive”.
Next, `FC(F)(F)c1cccc(C2=CCN(CCc3ccc4ccccc4c3)CC2)c1`: “inactive”.
Regarding `Cc1cc(SCc2sc(-c3ccc(C(F)(F)F)c(F)c3)nc2C)ccc1OCC(=O)O`, the Potency is 12.8 µM (active).
The result for `COc1ccc2c(c1OC)CN1CCc3cc4c(cc3C1C2)OCO4` (centres undefined) reads “inactive”; that for `N[C@@H](Cc1ccc(N(CCCl)CCCl)cc1)C(=O)O`, “inactive”; that for `N#CC(C#N)=Cc1ccc(O)c(O)c1`, “inactive”.
For the compound `COC[C@H]1OC(=O)c2coc3c2[C@@]1(C)C1=C(C3=O)C2CCC(=O)[C@@]2(C)C[C@H]1OC(C)=O` (some centres undefined), the Potency entry is “inactive”.
With `CCC(C(N)=O)N1CCCC1=O` (centres undefined), the Potency result is “inactive”.
The result for `CNC(=O)N1N=C(c2ccc(N)cc2)c2cc3c(cc2CC1C)OCO3` (centres undefined) reads “inactive”; that for `Clc1ccc(COC(Cn2ccnc2)c2ccc(Cl)cc2Cl)cc1` (centres undefined), “inactive”.
Next, `CC(C)(C)NCC(O)c1cc(Cl)c(N)c(Cl)c1` (centres undefined): “inactive”; `CC(=O)Nc1cc([As](=O)(O)O)ccc1O`: “inactive”.
With `Oc1ccccc1-c1ccccc1`, the Potency entry is “inactive”.
On to `CC(C)NCC(O)c1ccccc1Cl` (centres undefined), for which the Potency result was “inactive”.
The result for `CCN(CC)C(=O)N[C@@H]1C=C2c3cccc4[nH]cc(c34)C[C@@H]2N(C)C1` reads “inactive”.

These data come from PubChem BioAssay (NCATS).
